Results filed as inconclusive are left out. Activity calls are given as the source filed them. Calls come from the whole dose curve; as a rule, active = well fitted cell-killing curve with a large enough effect; inconclusive = small, poorly fitted or top-dose-only effect, or effect the other way; inactive = no such curve, though single readings can be large or run the other way.
Potency is the fitted concentration of half-maximal effect.

This experiment can be described thus: Quantitative High-Throughput drug screen in 47 multiple myeloma cell lines against the NCATS MIPE library collection: KMS21BM_JCRB cell viability assay (AID 1918974). The note with it: ATP luminescence, 48 h; viability: at 45.8 µM unless noted. An excerpt:
PI: Beverly A. Mock Ph.D.
Laboratory of Cancer Biology and Genetics,
Center for Cancer Research, National Cancer Institute,
National Institute of Health, Bethesda, Maryland
Drug resistance and disease progression are common in multiple myeloma (MM) patients, underscoring the need for new therapeutic combinations. […] We hypothesized that effective combinations would reduce MYC expression and enhance p16 activity. […] These preclinical data identify potentially useful drug combinations for evaluation in drug-resistant MM and reveal potential mechanisms of combined drug sensitivity.
Described herein is the primary MIPE qHTS used to cherrypick compounds. Validated compounds were then further tested for potential synergistic activiy.
[1] Peat TJ, Gaikwad SM, Dubois W, Gyabaah-Kessie N, Zhang S, Gorjifard S, Phyo Z, Andres M, Hughitt VK, Simpson RM, Miller MA, Girvin AT, Taylor A, Williams D, D'Antonio N, Zhang Y, Rajagopalan A, Flietner E, Wilson K, Zhang X, Shinn P, Klumpp-Thomas C, McKnight C, Itkin Z, Chen L, Kazandijian D, Zhang J, Michalowski AM, Simmons JK, Keats J, Thomas CJ, Mock BA. Drug combinations identified by high-throughput screening promote cell cycle transition and upregulate Smad pathways in myeloma. Cancer Lett. 2023 Aug 1;568:216284. doi: 10.1016/j.canlet.2023.216284. Epub 2023 Jun 24. PMID: 37356470; PMCID: PMC10408729.
SEQUENCE No. (e.g., 1, 2, 3, etc.); […] (e.g., Cells, Incubation, Reagent, etc.); VALUE and DESCRIPTION.
1; Cells; 5 uL; white, solid bottom 1536-well Greiner assay plate.
2; Compounds; 23 nL; Kalypsis pin tool (Wako USA) equipped with a 1536-well pin head to transfer to the assay plates.
3; Incubation; 48 hours; 37C incubation.
4; Reagent;5uL; CellTiter Glo (Promega).
5; Detector; 425V; Luminescence; Viewlux PerkinElmer.
NOTES (numbers refer to Sequence numbers above)
1. The cell-based screening methods employed in this study were like those previously published. Briefly, the corresponding myeloma cell lines were screened in 1,536-well plates with 500 cells, 5-uL per well for inhibition of cell viability (assessed by measuring ATP levels with CellTiterGlo).
2. NCATS MIPE 4.0 library of approved and investigational drugs were added using the Kalypsis pin tool. Wells treated with DMSO only for 100% viability and media only wells for 0% viability were used as controls.
3. The assay plates were covered and incubated for 48 hours in a 37C, 5% CO2 incubator with controlled humidity.
4. After 48 hours, CellTilter-GloTM luminescent substrate mix (Promega) reagent was added to the assay plate and plates we incubated for 5 min at room temperature.
5. Signal was measured as median relative luminescence units on a ViewLux (PerkinElmer) multiplate reader.
[1] Heske CM, Davis MI, Baumgart JT, Wilson K, Gormally MV, Chen L, Zhang X, Ceribelli M, Duveau DY, Guha R, Ferrer M, Arnaldez FI, Ji J, Tran HL, Zhang Y, Mendoza A, Helman LJ, Thomas CJ. Matrix Screen Identifies Synergistic Combination of PARP Inhibitors and Nicotinamide Phosphoribosyltransferase (NAMPT) Inhibitors in Ewing Sarcoma. Clin Cancer Res. 2017 Dec 1;23(23):7301-7311. doi: 10.1158/1078-0432.CCR-17-1121. Epub 2017 Sep 12. PMID: 28899971; PMCID: PMC6636827.
As a reminder, the viability is a read-out of living cells in per cent, often relative to untreated cells. With `Cc1cc([C@@H](C)Nc2ccccc2C(=O)O)c2nc(N3CCOCC3)cc(=O)n2c1`, the viability was 15.1% [at 92.2 µM] (active).

As for `O=NN(CCCl)C(=O)NCCCl`, the “viability” value was 194% (inactive).

With `COc1ccccc1[C@H](c1cccc2ccccc12)[C@@](C)(C#N)C(=O)N1CCC(c2cccc(C(F)(F)F)c2)CC1`, the Potency is 9350 nM (active).

Turning to `CC[C@H](Nc1ncnc2nc[nH]c12)c1nc2cccc(F)c2c(=O)n1-c1ccccc1`, the “viability” value was 528% (inactive).

Take `Oc1ccc(C2CNCCc3c2cc(O)c(O)c3Cl)cc1` (stereo not given): the Potency was 18700 nM (active).

As for `COc1ccc(CCN2CCN(CCCc3ccccc3)CC2)cc1OC`, the Potency was 3320 nM (active).

Regarding `COc1cccc2cc(-c3nc(C4CCC(C(=O)O)CC4)n4ncnc(N)c34)[nH]c12` (stereo not given), the Potency is 469 nM (active).

`Oc1cccc(-c2nc(N3CCOCC3)c3oc4ncccc4c3n2)c1`: the viability was 37.2% [at 92.2 µM] (active).

As for `Cn1cnc2c(F)c(Nc3ccc(Br)cc3Cl)c(C(=O)NOCCO)cc21`, the Potency is 105 nM (active).

On to `Nc1ccc(S(=O)(=O)Nc2ccnn2-c2ccccc2)cc1`, for which the “viability” value is 164% (inactive).

For `CCN(c1ccccc1)c1cc(NC)[n+](C)c(C)n1`, the Potency is 372 nM (active).

In the case of `NS(=O)(=O)c1cc2c(cc1Cl)NC=NS2(=O)=O`, the viability is 201% (active).

In the case of `COc1ccc(-c2ccc3c(N4CCOC[C@H]4C)nc(N4CCOC[C@H]4C)nc3n2)cc1CO`, the Potency was 66.2 nM (active).

For `OC(CN1CCC(Cc2ccc(F)cc2)CC1)c1ccc(Cl)cc1` (stereo not given), the “viability” value was 125% (inactive).

Turning to `CC(C)(C)NCC(O)c1ccc(O)c(CO)c1` (stereo not given), the “viability” value is 147% (inactive).

With `NNCCc1ccccc1`, the Potency is 13200 nM (active).

For the compound `O=C(NOC[C@H](O)CO)c1ccc(F)c(F)c1Nc1ccc(I)cc1F`, the Potency is 29.6 nM (active).

With `CO[C@@H]1[C@H](N(C)C(=O)c2ccccc2)C[C@H]2O[C@]1(C)n1c3ccccc3c3c4c(c5c6ccccc6n2c5c31)C(=O)NC4`, the Potency is 166 nM (active).

As for `CS(=O)(=O)Oc1ccc2c(NC(N)=O)c(C(=O)c3ccc(Cl)cc3Cl)oc2c1`, the Potency is 2350 nM (active).

On to `S=C(NCc1ccc2c(c1)OCO2)N1CCN(c2ncnc3c2oc2ccccc23)CC1`, for which the Potency is 1210 nM (active).

For `COc1ccc(-c2ccc3c(N4CCOCC4)nc(N4C[C@@H](C)O[C@@H](C)C4)nc3n2)cc1CO`, the Potency was 833 nM (active).

On to `C[C@H](NC(=O)Cc1cc(F)cc(F)c1)C(=O)N[C@@H]1C(=O)N(C)c2ccccc2-c2ccccc21`, for which the viability is 138% (active).

For the compound `O=C(Nc1cccnc1)N1CCC(Cc2cccc(Oc3ccc(C(F)(F)F)cn3)c2)CC1`, the Potency was 9350 nM (active).

Consider `O=C(Nc1ccc(F)c(C(F)(F)F)c1)Nc1nnc(-c2ccncc2)s1`, for which the “viability” value is 173% (inactive).

With `CCOc1cc(N2CCC(O)CC2)ccc1Nc1ncc2c(n1)N(C)c1ccccc1C(=O)N2C`, the Potency was 526 nM (active).

As to `Cc1c(CN2CCN(C(=O)C(C)C)CC2)sc2c(N3CCOCC3)nc(-c3cnc(N)nc3)nc12`, the Potency is 526 nM (active).

Consider `CN(C)c1ccc(Nc2nc(N)n(C(=O)c3c(F)cccc3F)n2)cc1`, for which the Potency is 2350 nM (active).

For `c1ccc([C@H]2CN3CCSC3=N2)cc1`, the “viability” value is 125% (inactive).

As for `COc1ccc(-c2oc3cc(OC)ccc3c2C(=O)c2ccc(C#N)cc2)cc1`, the Potency was 1320 nM (active).

Take `COc1ccccc1-c1cccc(-c2c(O)c3cc(C#N)c(Cl)cc3[nH]c2=O)c1`: the viability is 162% [at 92.2 µM] (active).

For the origin of these results see PubChem BioAssay (NCATS).
